Source: ChEMBL document CHEMBL3988442, “University of Dundee, Small-Polar-MMV Screening Library” (2021)

Target: T1, Methionyl-tRNA synthetase, putative (Leishmania donovani (strain BPK282A1)) (UniProt E9BF75)
T1 sequence (whole entry): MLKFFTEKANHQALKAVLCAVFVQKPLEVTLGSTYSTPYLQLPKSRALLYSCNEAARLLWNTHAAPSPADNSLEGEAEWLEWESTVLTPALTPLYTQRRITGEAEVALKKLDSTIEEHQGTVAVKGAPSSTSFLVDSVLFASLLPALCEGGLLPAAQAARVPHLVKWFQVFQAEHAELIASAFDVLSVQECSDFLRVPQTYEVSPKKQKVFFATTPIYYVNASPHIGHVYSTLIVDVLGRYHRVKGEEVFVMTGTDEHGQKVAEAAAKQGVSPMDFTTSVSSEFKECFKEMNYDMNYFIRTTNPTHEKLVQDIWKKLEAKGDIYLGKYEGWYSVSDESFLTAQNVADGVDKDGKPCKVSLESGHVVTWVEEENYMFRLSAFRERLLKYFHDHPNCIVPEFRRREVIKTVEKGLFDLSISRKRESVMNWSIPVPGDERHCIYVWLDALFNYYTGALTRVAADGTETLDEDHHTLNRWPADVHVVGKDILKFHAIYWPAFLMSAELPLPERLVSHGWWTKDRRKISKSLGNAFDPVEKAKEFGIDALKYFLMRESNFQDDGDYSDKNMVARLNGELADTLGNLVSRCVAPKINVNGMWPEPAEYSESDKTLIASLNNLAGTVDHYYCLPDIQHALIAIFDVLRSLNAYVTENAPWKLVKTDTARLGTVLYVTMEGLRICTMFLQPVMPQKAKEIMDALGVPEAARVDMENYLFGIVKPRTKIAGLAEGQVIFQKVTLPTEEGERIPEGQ
Assay: Leishmania donovani Methionine tRNA synthetase (LdMetRS):v7. Dose response assay
Format: functional
Design: conc 80 nM, time 150 minutes

Which results are given for `Cc1nc(N(C)CC(=O)Nc2cc(C)on2)c2c3c(sc2n1)CCC3`?
PXC50 (MAX_EFFECT 9.844559585): < 4; PXC50 (MAX_EFFECT 10.63829787): < 4

With `Cc1nc(N2CCC(C)CC2)c2ccsc2n1` as the compound, how does the PXC50 (MAX_EFFECT 9.848484848) read?
The PXC50 was < 4.

And the PXC50 (MAX_EFFECT 11.2244898)?
Its PXC50 is < 4.

Which PXC50 (MAX_EFFECT 10.41666667) does the source give for `CCOC(=O)N1CCN(c2nc(-n3nc(C)cc3C)nc3sc4c(c23)CCCC4)CC1` here?
Its PXC50 is < 4.

What about the PXC50 (MAX_EFFECT 12.71929825) of the same compound?
Its PXC50 is < 4.

Which results are given for `CCc1nc(NCCCC(=O)O)c2cc(CC)sc2n1`?
PXC50 (MAX_EFFECT 11.55778894): < 4; PXC50 (MAX_EFFECT 13.02211302): < 4

How did the PXC50 (MAX_EFFECT 12.57995736) turn out when `Fc1cccc(OCc2cnc[nH]2)c1Oc1ccc(Cl)cc1` was run?
Its PXC50 is < 4.

And the PXC50 (MAX_EFFECT 14.69979296)?
The PXC50 was < 4.

`Nc1noc2ccc(-c3cnc4ccc(NCCn5cccn5)nn34)cc12` was tested. Which PXC50 (MAX_EFFECT 13.59649123) did it give?
The PXC50 was < 4.

And the PXC50 (MAX_EFFECT 13.74045802)?
The PXC50 was < 4.

Which PXC50 (MAX_EFFECT 13.66120219) does the source give for `COC(=O)c1sc2nc(C)nc(N(C)Cc3cccnc3)c2c1C` here?
Its PXC50 is < 4.

What about the PXC50 (MAX_EFFECT 13.90374332) of the same compound?
Its PXC50 is < 4.

With `Cc1nc(NCCNC(=O)c2ccccc2)c2c3c(sc2n1)CCCC3` as the compound, how does the PXC50 (MAX_EFFECT 14.39393939) read?
The PXC50 was < 4.

And the PXC50 (MAX_EFFECT 19.3877551)?
Its PXC50 is < 4.

What does the source list for `CNc1ccc2ncc(-c3ccc4onc(N)c4c3)n2n1`?
PXC50 (MAX_EFFECT 16.28498728): < 4; PXC50 (MAX_EFFECT 18.85964912): < 4

What does the source list for `CCNc1nc(CN2CCCCC2)nc2scc(-c3ccccc3)c12`?
PXC50 (MAX_EFFECT 17.42424242): < 4; PXC50 (MAX_EFFECT 18.36734694): < 4

With `CCNc1cc(-c2ccccn2)nc(Nc2ccc(F)c(Cl)c2)n1` as the compound, how does the PXC50 (MAX_EFFECT 18.84057971) read?
The PXC50 was < 4.

What about the PXC50 (MAX_EFFECT 22.81449893) of the same compound?
The PXC50 was < 4.

How did the PXC50 (MAX_EFFECT 19.33842239) turn out when `Nc1noc2ccc(-c3cnc4ccc(NCC5CCCO5)nn34)cc12` (centres undefined) was run?
The PXC50 was < 4.

What about the PXC50 (MAX_EFFECT 25.0) of the same compound?
The PXC50 was < 4.

Which results are given for `CC1CCc2c(Cl)cc(Cl)c(O)c2N1` (centres undefined)?
PXC50 (MAX_EFFECT 23.76425856): < 3; PXC50 (MAX_EFFECT 24.40604752): < 3

With `Cc1nc(N[C@@H](CC(C)C)C(=O)O)c2c3c(sc2n1)CCCC3` as the compound, how does the PXC50 (MAX_EFFECT 23.93617021) read?
Its PXC50 is < 4.

And the PXC50 (MAX_EFFECT 24.87046632)?
The PXC50 was < 4.

What does the source list for `CCN(CC)c1ccc2ccc(C(=O)N(C)C)cn12`?
PXC50 (MAX_EFFECT 27.22222222): < 4; PXC50 (MAX_EFFECT 35.21126761): < 4

Which PXC50 (MAX_EFFECT 27.86885246) does the source give for `COCCNc1nc(CSc2ccccc2)nc2sc(C)c(C)c12` here?
The PXC50 was < 4.

What about the PXC50 (MAX_EFFECT 28.34224599) of the same compound?
Its PXC50 is < 4.

Which results are given for `O=C(NC1CCCC1)c1ccc2ccc(N3CCCCC3)n2c1`?
PXC50 (MAX_EFFECT 36.52968037): < 4; PXC50 (MAX_EFFECT 39.81132075): < 4

Which results are given for `Cc1nc(N2CCC(NS(C)(=O)=O)CC2)c2c(-c3cccs3)csc2n1`?
PXC50 (MAX_EFFECT 36.61616162): < 4; PXC50 (MAX_EFFECT 37.24489796): < 4

`Cc1nc(N2CCC(CCN3CCCC3)CC2)c2ccsc2n1` was tested. Which PXC50 (MAX_EFFECT 38.29787234) did it give?
The PXC50 was < 4.

And the PXC50 (MAX_EFFECT 38.86010363)?
The PXC50 was < 4.

How did the PXC50 (MAX_EFFECT 43.2) turn out when `CCN(CCO)c1nc(-c2ccsc2)nc2sc3c(c12)CCCC3` was run?
Its PXC50 is < 4.

What about the PXC50 (MAX_EFFECT 48.67724868) of the same compound?
Its PXC50 is < 4.

Which PXC50 (MAX_EFFECT 45.5399061) does the source give for `O=C(c1c[nH]cn1)N1CCC(F)(F)C2(CCN(c3cccc(F)c3)C2)C1` (centres undefined) here?
Its PXC50 is < 4.

What about the PXC50 (MAX_EFFECT 46.11111111) of the same compound?
Its PXC50 is < 4.

Which results are given for `Nc1noc2ccc(-c3cnc4ccc(NCc5ccncc5)nn34)cc12`?
PXC50 (MAX_EFFECT 14.75826972): < 4; PXC50 (MAX_EFFECT 25.87719298): < 4

Which PXC50 (MAX_EFFECT 37.33333333) does the source give for `Nc1nc(CSc2ccccn2)nc2sc3c(c12)CCCC3` here?
The PXC50 was < 4.

And the PXC50 (MAX_EFFECT 37.56613757)?
The PXC50 was < 4.

For `CCc1nc(NCc2ccccn2)c2cc(C)sc2n1`, which PXC50 (MAX_EFFECT 5.651105651) is on record?
The PXC50 was < 4.

What about the PXC50 (MAX_EFFECT 6.030150754) of the same compound?
The PXC50 was < 4.

Which results are given for `OCc1ccc(Cl)cc1Cl`?
PXC50 (MAX_EFFECT 13.11787072): < 3; PXC50 (MAX_EFFECT 18.35853132): < 3

Which results are given for `Cc1nc(N2CCCC2)c2c3c(sc2n1)CCCC3`?
PXC50 (MAX_EFFECT 9.895833333): < 4; PXC50 (MAX_EFFECT 12.71929825): < 4

What does the source list for `CNC(=O)CN(C)c1nc(C)nc2sc3c(c12)CCC3`?
PXC50 (MAX_EFFECT 5.291005291): < 4; PXC50 (MAX_EFFECT 6.4): < 4
